TEAD-YAP inh = TEAD-YAP interaction inhibition, primary screen, TEAD-YAP interaction inhibitor project, luminescence, HEK-TIYL cells | TEAD-Gal4/YAP UAS-luciferase luminescence | inhibition, % at 9.12 µM | hit rate 1.4% among 640,000; in the data active means inhibition above about 32%;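 further: 0% = median of test compound wells and 100% = reference inhibitor wells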
FBW7 act = FBW7 E3 ligase activators, primary screen, biochemical, AlphaScreen, human; F-box/WD repeat-containing protein 7 (Homo sapiens), Q969H0; AlphaScreen FBW7–phospho-cyclin E peptide binding, activator screen; normalized activity (activation), % at 26.1 µM; hit rate 0.13% among 650,000; in the data active means normalized activity above about 1.9%;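 further: purified mutant Fbw7 with reduced substrate affinity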
MITF inh = MITF inhibitors, primary screen, biochemical, AlphaScreen, human; AID 1259374, 2018; inhibition, % at 2.6 µM; AlphaScreen MITF homodimerization, bead proximity signal; hit rate 0.91% among 650,000; in the data active means inhibition above about 50%;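 further: 0% = vehicle wells with protein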
Target sequence (O75030 whole entry, looked up): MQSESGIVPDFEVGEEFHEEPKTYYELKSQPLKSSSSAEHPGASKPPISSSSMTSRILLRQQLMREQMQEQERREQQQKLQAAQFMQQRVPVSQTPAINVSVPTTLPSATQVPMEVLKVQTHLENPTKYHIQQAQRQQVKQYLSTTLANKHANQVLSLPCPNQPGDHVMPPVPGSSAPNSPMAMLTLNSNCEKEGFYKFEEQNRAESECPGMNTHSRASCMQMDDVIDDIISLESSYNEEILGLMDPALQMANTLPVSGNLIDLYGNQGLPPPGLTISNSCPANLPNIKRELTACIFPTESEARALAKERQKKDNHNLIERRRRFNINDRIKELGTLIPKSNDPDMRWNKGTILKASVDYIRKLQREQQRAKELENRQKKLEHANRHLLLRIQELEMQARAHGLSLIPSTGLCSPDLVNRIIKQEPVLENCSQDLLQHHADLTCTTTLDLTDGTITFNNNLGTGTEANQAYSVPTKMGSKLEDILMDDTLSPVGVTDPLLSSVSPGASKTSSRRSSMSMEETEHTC
GPR151 activ = activators of human GPR151, primary screen, cell-based, PathHunter beta-arrestin, luminescence; G-protein coupled receptor 151 (Homo sapiens), Q8TDV0; PathHunter beta-arrestin GPR151 cells; activation, % at 11.2 µM; hit rate 1% among 650,000; in the data active means activation above about 4.9%;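 further: 0% = median of compound wells and 100% = cells with positive control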
Active calls of the source: *. Only some compounds are listed: those with a hit (about 3.5% of all), similar ones and a draw of the others.

SMILES	TEAD-YAP inh	FBW7 act	MITF inh	GPR151 activ
c1ccc(-n2cccn2)c(Nc2ccnc(Nc3ccc(N4CCOCC4)cc3)c2)c1	40.3*	-0.4	5.8	2.9
CN=c1scc(-c2cccc(Br)c2)n1/N=C/c1ccncc1	-61.8	-0.4	25.1	2.5
CC(O)(C#Cc1ccccc1)c1ccccc1 (stereo not given)	-2.1	0.3	-9.0	-0.2
Cc1ccn2c(-c3csc(Nc4ccc(N(C)C)cc4)n3)c(C)nc2c1	54.0*	-0.7	12.4	0.9
COc1cccc(NC(=O)C(=O)NCC2CCCN2S(=O)(=O)c2ccccc2)c1 (stereo not given)	-55.3	0.1	-5.1	1.8
CCCOCCOC(=O)c1[nH]c2c(c1C)C(=O)CC(c1cc(OC)ccc1OC)C2 (stereo not given)	47.2*	0.0	-8.3	1.0
COc1cc(CN2CCN(S(=O)(=O)c3ccc(F)cc3)CC2)cc(OC)c1O	5.0	-0.1	38.7	0.7
CCCCP(=Nc1ccccc1)(N(CC)CC)N(CC)CC	92.1*	0.2	8.4	1.2
N#Cc1ccc(Cl)cc1-n1cccc1	3.2	-0.1	-8.4	-1.9
CCOC(=O)c1nc(N)sc1C	-7.7	0.1	-5.7	0.4
Cc1ccc(C)c2sc(N(CCN(C)C)C(=O)C3CCCN3S(=O)(=O)c3cccs3)nc12 (stereo not given)	-3.9	0.0	-8.1	-0.7
CC(C)n1c(SCc2ccccc2Cl)nc2c1c(=O)[nH]c(=O)n2C	43.4*	0.3	3.8	1.4
COc1cccn2c(C(=O)N3CCCC3)c(C(F)(F)F)nc12	9.1	0.3	2.2	-0.4
OCCCNc1ccc2ncc(-c3cccc(Cl)c3)n2n1	53.1*	-0.5	0.2	0.2
COC(=O)C1=CN(CC2CCCO2)C=C(C(=O)OC)C1c1cccc(O)c1 (stereo not given)	2.5	0.0	10.9	0.3
c1cncc(-c2nc3c4ccccc4nc(N4CCC(N5CCCCC5)CC4)n3n2)c1	45.6*	0.0	0.7	-0.3
CC(=O)Nc1ccc(S(=O)(=O)Nc2cc(C(=O)O)cc(C(=O)O)c2)cc1	-9.3	0.2	1.5	-1.1
Cc1cc(=O)oc2cc(OCC(O)Cn3c(C)nc4ccccc43)ccc12 (stereo not given)	50.1*	-0.1	-6.0	2.9
Cc1ccc(C)c(/C=C2\SC(N)=NC2=O)c1	-6.9	-0.1	-1.8	-0.2
CCOc1ccc(OCCCNCCO)cc1	13.3	0.0	18.2	-2.1
CC(Nc1ccc(C(F)(F)F)cc1[N+](=O)[O-])C(=O)O (stereo not given)	12.1	0.0	-1.6	-0.7
COc1cc(C(=O)N2CCN(Cc3cccc(Oc4ccccc4)c3)CC2)cc(OC)c1OC	6.0	-0.4	28.7	-0.3
O=C(Nc1cccc(C(F)(F)F)c1)c1ccc([N+](=O)[O-])o1	35.8*	-0.1	12.1	-0.5
COc1ccc2oc(-c3cccc(NC(C)=O)c3)nc2c1	40.4*	0.0	-1.8	-8.4
O=C1NC2=C(C(=O)N(CCO)C2)C(c2cccc(F)c2)N1 (stereo not given)	-2.1	0.6	10.7	0.5
SMILES	TEAD-YAP inh	FBW7 act	MITF inh	GPR151 activ
CC(C)C1=NN2C(=N)/C(=C/c3ccc(-c4ccc([N+](=O)[O-])cc4Cl)o3)C(=O)N=C2S1	-2.1	0.0	-4.4	-0.2
Cc1cccc(C(=O)O/N=C(\N)c2ccccn2)c1	82.1*	0.1	13.0	-8.0
COc1cccc(S(=O)(=O)Nc2ccc3c(c2)OCCO3)c1	32.7*	-0.1	1.2	0.3
COc1ccc(S(=O)(=O)N2CC(C(=O)O)Oc3ccccc32)cc1 (stereo not given)	1.4	0.0	-10.2	3.9
COc1ccc(NC(=O)c2cc3cccc(OC)c3oc2=O)cc1	-17.8	-0.1	15.4	0.5
COc1ccc2c(c1)c(CC(=O)Nc1ccccn1)c(C)n2C(=O)c1ccc(Cl)cc1	37.3*	-0.2	-0.4	1.9
COCCCNC(=O)/C(C#N)=C/c1cn(Cc2ccccc2)c2ccccc12	44.4*	1.1	5.1	2.8
COc1ccc(Cl)cc1C(=O)Nc1ccc2oc(-c3ccc(C(C)(C)C)cc3)nc2c1	38.0*	0.5	8.1	-0.2
COc1cc(Nc2cc(C)nc(Nc3cccnc3)n2)cc(OC)c1OC	0.5	0.1	23.8	0.2
COc1ccc2nc(NC(=O)c3cc([N+](=O)[O-])ccc3Cl)sc2c1	33.0*	-0.1	-1.5	-0.7
CCC(=O)Nc1ccc2oc(-c3cccc(Br)c3)nc2c1	56.7*	-0.2	-18.7	-3.1
COc1ccc(-c2nsc3c(N4CCOCC4)ncnc23)cc1	82.3*	-0.1	-22.0	0.1
Cc1onc(-c2ccccc2Cl)c1C(=O)Nc1ccc2ccccc2c1	-8.4	0.1	-10.6	-0.4
COc1ccc(-n2c(/C=C/N(C)C)c([N+](=O)[O-])c3ccc(O)c(CN(C)C)c32)cc1	37.6*	0.2	5.4	-0.6
CCOC(=O)c1[nH]c(C)c(C(=O)c2ccccc2)c1C	48.0*	0.0	6.9	1.7
O=C1NC(=O)C(CCc2ccccc2)(C2CCN(Cc3cc(F)cc(F)c3)CC2)N1 (stereo not given)	0.1	0.1	-15.1	1.7
Cn1c(=O)cc(N2CCCCC2)n(Cc2cccc(C(F)(F)F)c2)c1=O	-9.0	0.0	2.3	1.0
CCOc1cccc(/C=N\NC(=O)c2cccnc2)c1O	30.9	-0.8	58.6*	-1.3
CC(CS(=O)(=O)c1ccc2ccccc2c1)N1CCCCC1 (stereo not given)	33.1*	0.3	-6.2	0.8
Cc1ccccc1Cn1cnc2sc3c(c2c1=O)CCCC3	51.3*	0.1	2.6	-0.1
c1ccc2sc(N3CCN(c4nc5cc6c(cc5s4)OCCO6)CC3)nc2c1	0.6	0.0	8.2	0.2
CCN(CC)c1ccc2cc(-c3nc4ccccc4s3)c(=O)oc2c1	76.5*	0.0	-6.3	-1.4
CN1C(=O)c2ccccc2C(C(=O)NC2CCCCCC2)C1c1cccs1 (stereo not given)	-14.3	0.1	11.4	-0.5
c1ccc(-c2ncn(-c3ccc(Nc4nccc(-c5cncc(N6CCOCC6)c5)n4)cc3)n2)nc1	73.0*	-1.4	3.2	-0.1
O=C(CN1CC(=O)N2CCCC2C1=O)NC1CCCCCC1 (stereo not given)	-5.3	-0.3	-0.8	-1.9

Screens as filed in PubChem.
